HT1080-NT tox: kills 2HG-producing HT-1080-NT fibrosarcoma cells. AID 686970. 360,000 tested, 1.6% active. Potency, µM (series often up to 46.1 µM), hits mostly cytotoxic. HT-1080-NT fibrosarcoma viability, CellTiter-Glo ATP luminescence, 48 h;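 further: NT is the 2HG producing partner of a matched IDH1 knockdown line; nearly all actives have a fitted effect of over 55% in size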
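Fibrosarcoma NT cells, 750 per well in 5% FBS RPMI, were exposed to compound for 48 hours. Viability: CellTiter-Glo luminescence.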
12-LOX inh: blocks human arachidonate 12S-lipoxygenase; P18054; purified 12hLO, xylenol orange hydroperoxide absorbance; Potency, µM (titrated, usually from 108 µM), hits mostly inhibitors; 580,000 tested, 1.1% active
Target sequence (P18054 whole entry, looked up): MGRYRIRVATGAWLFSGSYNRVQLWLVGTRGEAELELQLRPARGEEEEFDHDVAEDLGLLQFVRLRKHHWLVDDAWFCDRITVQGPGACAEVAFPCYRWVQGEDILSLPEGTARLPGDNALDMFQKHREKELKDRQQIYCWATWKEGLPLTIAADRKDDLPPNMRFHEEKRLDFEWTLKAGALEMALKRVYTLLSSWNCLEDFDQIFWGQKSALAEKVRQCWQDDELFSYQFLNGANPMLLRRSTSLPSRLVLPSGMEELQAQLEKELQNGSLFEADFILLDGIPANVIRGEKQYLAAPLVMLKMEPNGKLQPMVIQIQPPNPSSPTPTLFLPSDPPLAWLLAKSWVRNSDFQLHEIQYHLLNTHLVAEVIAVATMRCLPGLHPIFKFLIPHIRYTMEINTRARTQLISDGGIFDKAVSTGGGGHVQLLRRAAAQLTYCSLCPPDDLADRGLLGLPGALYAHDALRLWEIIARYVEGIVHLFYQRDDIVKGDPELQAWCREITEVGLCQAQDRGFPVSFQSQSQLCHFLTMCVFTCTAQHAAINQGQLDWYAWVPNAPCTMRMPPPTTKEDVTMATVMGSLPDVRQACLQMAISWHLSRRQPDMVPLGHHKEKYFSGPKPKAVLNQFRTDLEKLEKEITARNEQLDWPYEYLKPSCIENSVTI
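Purified human 12hLO (150 nM final) in 25 mM Hepes, 0.01% Triton X-100, pH 7.0 was preincubated 15 min at room temperature with compound. Then 40 uM arachidonic acid was added, 30 min. Hydroperoxide was read by Fe-XO absorbance ratio 573/405 nm.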
DT40 TDP1 CPT: growth inhibition of DT40 Tdp1-/-;hTDP1 cells with camptothecin (screen for TDP1 inhibitors); Potency, µM (doses to about 46.2 µM), usual class: inhibitors; 420,000 tested, 12% active; chicken DT40 Tdp1-/-;hTDP1 cells + 20 nM CPT, ATP luminescence, 48 h; further: nearly all actives have a fitted effect of over 55% in size
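Cell growth measured by CellTiter-Glo luminescence after a minimum 48 h, 37 C compound exposure with 20 nM CPT in Tdp1-knockout DT40 cells stably expressing hTDP1, seeded 400/well; qHTS titration format.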
IL-1B inflam inh: blocks inflammasome-driven IL-1 beta release; THP-1 LPS/ATP IL-1B secretion, AlphaLISA, 16 h; active compounds read low; activity change, % at 57.5 µM; 360,000 tested, 4.7% active; AID 743279; in the data active means activity change below about -50%; inconclusive means mostly about -30% to -49%
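Secreted IL-1B measured by AlphaLISA bead assay after 16 h compound exposure of THP-1 cells; compounds (final up to 57.5 uM) added 1 h before LPS (250 ng/mL) and ATP (1.25 mM) stimulation; lower signal means less secretion.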
TDP1 cell noCPT: qHTS for Inhibitors of human tyrosyl-DNA phosphodiesterase 1 (TDP1): qHTS in cells in absence of CPT; Potency, µM (doses to about 46.2 µM), actives largely listed as inhibitors; DT40 Tdp1-/- hTDP1 cells, no CPT, ATP luminescence, 48 h; 420,000 tested, 15% active; AID 686978, 2013; further: nearly all actives have a fitted effect of over 55% in size
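Camptothecin absent (DMSO only). Human TDP1-complemented DT40 knockout cells, 400 cells/well, 37 °C for minimum 48 hr; ATP measured via CellTiter-Glo, 30 min dark incubation, luminescence.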
HT1080 IDH1KD tx: HT-1080 IDH1 knockdown cell toxicity (counter line); 360,000 tested, 2% active; Potency, µM (titrated, usually from 46.1 µM), hits mostly cytotoxic; HT-1080 IDH1 knockdown viability, ATP luminescence, 48 h
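After a 2 h attachment period, IDH1KD HT-1080 cells took pin-transferred compound for 48 h at 37 °C; ATP-based luminescence after 10 min room-temperature reagent incubation reported viability.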
Numbers stand for hits; . = inactive; ? = inconclusive; / = no result shown; [ ] = remark or other dose. The full list was thinned out, with hits kept by preference. Unless noted, the call rests on the fitted dose curve; in most records, active means well fitted curve in the direction sought with a large enough effect; inconclusive means small, poorly fitted or top-dose-only effect, or another doubt; inactive means no such curve, though single readings can be large; an effect the other way counts as inactive or inconclusive.

SMILES	HT1080-NT tox	12-LOX inh	DT40 TDP1 CPT	IL-1B inflam inh	TDP1 cell noCPT	HT1080 IDH1KD tx
COC(=O)Cc1c(C)c2cc3c(c(C)c2oc1=O)OCN(CCc1ccc(F)cc1)C3	/	.	?	/	?	/
Cc1cc(-c2ccc(C(C)C)c(S(=O)(=O)N3CCN(c4ccccn4)CC3)c2)on1	.	.	18.4µM	.	20.6µM	.
O=c1[nH]c(CN(Cc2cccs2)CC2CCCO2)nc2scc(-c3ccco3)c12 (stereo not drawn)	/	.	/	/	/	/
O=C(CCc1nc(-c2ccccc2F)no1)Nc1cccc(C(F)(F)F)c1	/	.	18µM	/	15µM	/
Cc1ccc(C(=O)OCC(=O)c2cc(C)n(Cc3ccco3)c2C)s1	/	.	/	/	/	/
Cc1ccc2c(/C=C/c3ccc(N(C)C)cc3)ccnc2c1C	/	/	12.6µM	/	?	/
C[C@]12CCC(=O)C=C1CC[C@@H]1[C@@H]2CC[C@@]2(C)[C@H]1CC[C@@]21CCC(=O)O1	.	?	?	.	9.2µM	.
Cc1ccccc1NC(=O)c1sc2nc(-c3cc4ccccc4oc3=O)[nH]c(=O)c2c1C	/	.	8.2µM	/	?	/
Cc1cccnc1C(NC(=O)C1CCN(Cc2ccc(Oc3ccccc3)cc2)CC1)c1ccccc1 (stereo not drawn)	23µM	/	15µM	?	18µM	18µM
O=C(Nc1cccnc1)N1CCOC[C@H](Oc2ccc(C(F)(F)F)cc2)C1	/	.	/	/	/	/
O=c1cc(CCl)[nH]c2nc3ccccc3n12	18.4µM	.	.	-56.2	.	?
Cn1nccc1C(O)c1cc2n(n1)CCN(C(=O)CCN1CCCO1)C2 (stereo not drawn)	/	.	/	/	/	/
Cc1ccc(C(=O)/C=C/c2cn(CC(O)CN3CCOCC3)c3ccccc23)cc1 (stereo not drawn)	?	?	?	-82.0	?	?
CC(=O)N1CCCc2cc(S(=O)(=O)N3CCCC(C(=O)Nc4cc(C)ccc4C)C3)ccc21 (stereo not drawn)	.	.	?	.	.	.
Cc1ccc(Cc2nc(-c3ccccn3)no2)cc1	.	.	.	.	.	.
Cc1c(CCOC(=O)c2ccc(Cl)cc2Cl)sc[n+]1CC(=O)c1ccc(Br)cc1	.	?	?	?	18µM	.
CN(c1ccccc1)S(=O)(=O)c1cccc(C(=O)NCCc2ccc(O)c(O)c2)c1	.	?	8.2µM	.	11.6µM	?
COc1ccc(-c2csc(N(C)C(=O)c3ccco3)n2)cc1	.	.	.	.	.	.
O=C(c1ccccc1)c1cnc(Nc2ccccc2Cl)s1	.	/	.	-57.8	.	.
O=C1[C@@H]2C[C@@H](CN2C(=O)c2ccc(C(F)(F)F)cc2)Oc2ccccc2N1Cc1ccccn1	/	.	/	/	/	/
COc1ccc(C2c3ccc(O)cc3Oc3ncn4nc(-c5ccncc5)nc4c32)cc1OC (stereo not drawn)	.	.	?	-70.3	23.1µM	.
Cc1ccc(/C(O)=C2\C(=O)C(=O)N(CCCN3CCOCC3)C2c2ccccc2F)cc1 (stereo not drawn)	.	?	.	.	.	.
CCOc1ccccc1C1NC(=O)NC(C)=C1C(=O)OC1CCCC1C (stereo not drawn)	.	.	.	.	?	.
CCCC(=O)N(c1ccc2oc(C)c(C(C)=O)c2c1)S(=O)(=O)c1ccc(CC)cc1	/	.	/	/	/	/
CCOC(=O)C1CCN(c2ncnc3nc[nH]c23)CC1	.	.	.	-56	.	.
SMILES	HT1080-NT tox	12-LOX inh	DT40 TDP1 CPT	IL-1B inflam inh	TDP1 cell noCPT	HT1080 IDH1KD tx
COc1ccc(CNc2ccc3c(c2)ncn3-c2ccccc2OC)cc1	.	.	?	-91	?	.
COc1ccc(N(C(=O)c2ccc(Br)o2)C2C=CS(=O)(=O)C2)cc1 (stereo not drawn)	.	.	13µM	.	13µM	.
C[C@@H]1CCCCO[C@@H](CN(C)Cc2ccc3c(c2)OCO3)[C@@H](C)CN([C@H](C)CO)C(=O)c2cc(NS(=O)(=O)c3ccccc3)ccc2O1	?	.	18µM	.	10µM	?
OC[C@@H]1CN(Cc2ccc3c(c2)OCO3)C[C@H](n2cnc3c(NC4CC4)ncnc32)O1	.	.	?	.	21µM	.
N#CCCN(C(=O)CSc1nnnn1-c1ccccc1)c1ccc(F)cc1	/	.	/	/	/	/
CCOC(=O)C1=C[C@@H](CC)N(S(=O)(=O)c2ccc([N+](=O)[O-])cc2)[C@H]1c1ccccc1	.	.	21µM	.	?	.
C[C@@H]1CN([C@@H](C)CO)C(=O)c2cc(NC(=O)Nc3cccc4ccccc34)ccc2O[C@@H](C)CCCCO[C@H]1CN(C)C(=O)c1ccccc1	.	.	?	.	21µM	.
CC(=O)Nc1ccc(C)cc1S(=O)(=O)N1CCCCCC1c1ccc(C)s1 (stereo not drawn)	/	.	/	/	/	/
CCC1=NN(C(=O)CCc2ccccc2O)C(O)(C(F)(F)F)C1 (stereo not drawn)	.	.	.	.	?	.
COc1ccc(CC(NC(=O)c2nn(C)c(=O)c3ccccc23)c2ccc(OC)cc2)cc1 (stereo not drawn)	/	.	/	/	/	/
O=C1NN=C(c2ccc(Br)cc2)CC1c1ccc(Cl)cc1 (stereo not drawn)	.	39.8µM	?	-84.7	?	.
COc1cc(-c2cc(OC)c(O)c(OC)c2)cc(OC)c1O	.	.	16µM	.	9.2µM	?
CCCCNS(=O)(=O)c1ccc2nc(NC(=O)c3cccnc3)sc2c1	/	.	?	/	?	/
CCc1c(C)c2ccc3c(c2oc1=O)CN(Cc1ccccc1)CO3	/	.	/	/	/	/
Cc1cc(C(=O)NNC(=O)Nc2ccc(Cl)cc2)no1	.	.	.	.	.	.
CN(Cc1ccccc1)C1CCc2ccccc21 (stereo not drawn)	/	.	/	/	/	/
O=[N+]([O-])c1ccccc1S(=O)(=O)Nc1cccc(-c2ccc3nncn3n2)c1	.	.	.	.	?	.
Cc1ccsc1C(=O)N1[C@@H]2CC[C@H]1CC(NC(=O)c1ccncc1)C2 (stereo partly drawn)	/	.	/	/	/	/
Cc1sc2ncnc(N3CCC(C(=O)N(C)CC(=O)Nc4ccccc4Cl)CC3)c2c1C	.	.	16µM	.	23µM	.
COc1ccc2[nH]cc(CCNC(=O)c3ccccc3Cl)c2c1	.	.	.	.	.	.
Cc1ccc(Sc2cc(C)nc(-c3ccccn3)n2)cc1	.	.	6.5µM	.	10µM	?
COc1ccccc1-c1c(C)nn2c(N3CCN(c4ccccc4OC)CC3)cc(C)nc12	.	.	?	.	?	.

Screening results as filed in PubChem.
